Screening data from PubChem BioAssay.
HTT aggregate = mutant huntingtin aggregation inhibition. PC12 HttQ103-GFP aggregates, Acumen cytometry, 40 h. Potency, µM (highest dose often 46.1 µM), for inactives: top-dose activity change, negative = inhibition, most hits filed as inhibitors. 1.1% of 220,000 active; active = well fitted curve in the direction sought with a large enough effect; inconclusive = small, poorly fitted or top-dose-only effect, or another doubt; inactive = no such curve, though single readings can be large; an effect the other way counts as inactive or inconclusive; note: % is set by controls: 0 for no effect and ±100 for the full control effect; nearly all actives have a fitted effect of over 60% in size
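Compounds (qHTS titration) were added to PC12 cells expressing an ecdysone-driven HTT exon 1 Q103–GFP fusion after induction with 100 nM tebufenozide. Aggregate formation was measured as GFP objects in cell lysates.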
HPGD block = inhibitors of human 15-hydroxyprostaglandin dehydrogenase (HPGD). AID 894. Potency, µM, for the others: at the top dose activity change, negative = inhibition, hits mostly inhibitors. 4.3% of 150,000 active. P15428. purified HPGD, NADH fluorescence kinetic, PGE2 substrate; note: % is set by controls: 0 for no effect and ±100 for the full control effect
Target sequence (P15428 whole entry, looked up): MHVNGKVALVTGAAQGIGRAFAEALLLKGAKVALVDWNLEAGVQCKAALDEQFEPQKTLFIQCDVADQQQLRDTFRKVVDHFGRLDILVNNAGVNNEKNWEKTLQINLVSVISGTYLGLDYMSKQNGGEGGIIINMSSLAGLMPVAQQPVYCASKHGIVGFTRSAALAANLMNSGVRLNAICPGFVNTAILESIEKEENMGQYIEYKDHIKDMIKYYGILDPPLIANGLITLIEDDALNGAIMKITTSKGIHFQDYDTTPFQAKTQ
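NADH formation kinetics: reaction with 30 uM PGE2 and 1 mM NAD+ (final), 20 nM enzyme, Tris-HCl pH 8 with Tween 20, after 15 min compound preincubation at room temperature. Fluorescence change, last versus first of five reads.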
Lamin A splicing = changes lamin A minigene splicing in HeLa cells; Potency, µM (top dose mostly 46.1 µM), inactives show top-dose ratio change, negative = inhibition, actives largely listed as inhibitors; AID 1487; 0.01% of 200,000 active; HeLa LMNA splicing GFP/RFP minigene ratio, 48 h; active = well fitted inhibition curve with a large enough effect in the signal ratio, with a control signal flat, not every such curve was filed as active; inconclusive = small, poorly fitted or top-dose-only effect, or effect the other way, or a change in a side signal; the % refers to the signal ratio; note: % is set by controls: 0 for no effect and ±100 for the full control effect
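S3 HeLa cells stably expressing lamin A-EGFP splicing minigene plus DsRed2, 600 cells/well, 48 h compound exposure at 37C. Laser-scanning cytometry; analysed as GFP (500-530 nm)/RFP (575-640 nm) total intensity ratio; 0.5% DMSO vehicle.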
HTT cytoprotect = Huntington cell model cytoprotection by ATP luminescence | PC12 HTT-Q103 induced, cytoprotection, ATP luminescence, 40 h | Potency, µM (titrated, usually from 56.4 µM), inactives show cytoprotection (ATP increase), usual class: activators | 0.14% of 230,000 active; active = well fitted curve in the direction sought with a large enough effect; inconclusive = small, poorly fitted or top-dose-only effect, or another doubt; inactive = no such curve, though single readings can be large; an effect the other way counts as inactive or inconclusive; note: % of control where 0% means no effect; nearly all actives have a fitted effect of over 45% in size
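Compounds added alongside 100 nM tebufenozide, which induces toxic Q103 huntingtin exon 1-GFP in stable PC12 cells; surviving cells quantified by luminescent ATP measurement. Medium: phenol red-free DMEM, 5% equine and 5% calf serum.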
ALDH1A1 inh = ALDH1A1 (human) enzyme inhibition | P00352 | Purified ALDH1A1, NADH fluorescence, propionaldehyde substrate | Potency, µM (highest dose often 75.3 µM), for the others: at the highest dose activity, negative = inhibition, hits mostly inhibitors | 7.3% of 220,000 active;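 note: plate controls were no enzyme wells and a reference inhibitor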
Target sequence (P00352 whole entry, looked up): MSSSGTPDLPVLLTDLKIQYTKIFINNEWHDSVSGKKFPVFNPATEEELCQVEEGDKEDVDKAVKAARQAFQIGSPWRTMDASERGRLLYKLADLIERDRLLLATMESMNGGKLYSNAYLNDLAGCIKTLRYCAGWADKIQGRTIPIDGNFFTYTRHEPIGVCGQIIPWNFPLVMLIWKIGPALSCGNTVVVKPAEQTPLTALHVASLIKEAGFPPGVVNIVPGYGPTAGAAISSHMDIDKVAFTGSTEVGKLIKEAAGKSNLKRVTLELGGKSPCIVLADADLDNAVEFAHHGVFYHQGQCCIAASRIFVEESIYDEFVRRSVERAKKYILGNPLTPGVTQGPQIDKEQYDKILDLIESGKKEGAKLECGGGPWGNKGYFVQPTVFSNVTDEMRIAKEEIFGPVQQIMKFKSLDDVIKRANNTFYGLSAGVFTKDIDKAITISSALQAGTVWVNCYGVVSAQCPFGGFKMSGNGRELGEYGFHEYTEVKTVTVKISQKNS
* hit, by the source's call; u = inconclusive; x = not tested or not shown; ! = not active in a repeat; [ ] = remark or other dose. Rows were chosen to be rich in hits. Some 8.8% of all compounds tested hit in one or more screens of this group. Unless noted, calls come from the whole dose curve; as a rule, active = well fitted inhibition curve with a large enough effect (not every such curve was filed as active); inconclusive = small, poorly fitted or top-dose-only effect, or another doubt; inactive = no such curve, though single readings can be large or run the other way. Potency is the fitted concentration of half-maximal effect.

SMILES	HTT aggregate	HPGD block	Lamin A splicing	HTT cytoprotect	ALDH1A1 inh
COc1cc(OC)c(C2=NOC(C(=O)N3CCCc4ccccc43)C2)cc1Cl (configuration not stated)	-28.2%	u	-5.0%	-9.5%	u
O=C(CSc1nnc2ncccn12)N1CCCCCC1	0.562µM*	u	-1.9%	-14.4%	-15.4%
O=C(c1cccnc1)N1CCc2ccccc2C1	0.8%	31.6µM*	5.2%	14.4%	2.1%
O=C(CCNc1cc(Cl)cc(Cl)c1)c1cccs1	-8.3%	-25.1%	u	-1.3%	1.58µM*
CCc1nnc(NC(=O)CSc2nnc(-c3ccc(NS(=O)(=O)c4ccccc4)cc3)o2)s1	21.2%	14.1µM*	2.9%	-5.2%[10 µM]	-10.8%
CCc1ccc(NC(=O)Cn2c(=O)nc(-c3ccccc3F)c3cc(Cl)ccc32)cc1	x	x	-5.8%[46 µM]	x	x
CN(N=O)C(=O)N[C@H]1C(O)OC(CO)[C@@H](O)[C@H]1O (some centres not stated)	x	-14.4%	x	-7.3%	5.3%
COc1ccc(CCNC(=O)C(C)n2c(=O)cc(-c3ccccc3)c3c(C)nn(C)c32)cc1OC (configuration not stated)	x	x	0.8%[46 µM]	x	x
Clc1ccccc1-c1nc(N2CCNCC2)c2ccccc2n1	x	-13.5%	-8.0%	3.9%	-3.4%
COCCCNC(=O)/C=C/c1ccc(Cl)cc1Cl	-13.9%	-25.8%	15.0%[0.0737 µM]	4.8%	1.7%
Oc1c(Cl)cc(Cl)cc1Sc1cc(Cl)cc(Cl)c1O	10µM*	31.6µM*!	u	-52.7%	23.8µM*!
CCOC(=O)c1noc2ncnc(N3CCN(c4cccc(Cl)c4)CC3)c12	x	x	3.7%[46 µM]	x	x
Cc1[nH]c2ccccc2c1CC#N	-2.9%[9.22 µM]	x	x	22.0%[10 µM]	x
Oc1ccc(Cl)cc1C1=NNC(c2ccc(Cl)cc2)C1 (configuration not stated)	4.9%	u	u	13.3%[10 µM]	u
CCOc1ccc(Br)cc1S(=O)(=O)Nc1ccc(Cl)c(S(=O)(=O)N(C)C)c1	u	x	u	22.7%[10 µM]	0.355µM*
S=C(NCCN1CCOCC1)Nc1cccc2ccccc12	3.55µM*	-18.5%	-6.9%	-14.9%[10 µM]	-7.0%
C/C(=N\OC(=O)c1c(-c2c(F)cccc2Cl)noc1C)c1nccs1	-14.1%	x	x	-11.5%	u
Cc1ccc(C(=O)N2CCCC(c3ccc(Cl)cc3)=N2)cc1	-9.3%	x	-8.2%[9.22 µM]	-13.3%	12.6µM*
COc1cc(/C=N/NC(=O)c2cc3ccccc3cc2O)ccc1OCCN1CCCCC1	20µM*	u	u	x	1.6%
Cc1c(Cl)cccc1Nc1ccccc1C(=O)O	4.2%	14.1µM*	u	u	12.2%
CCOC(=O)c1noc2ncnc(N3CCC(C)CC3)c12	x	x	13.1%[46 µM]	x	x
O=C(CC(c1ccco1)C1CCCCC1=O)c1ccco1 (configuration not stated)	16.7%	-0.7%	7.5%	-10.6%	25.1µM*
Cc1ccc(/C=N/n2c(-c3cccnc3)n[nH]c2=S)s1	10.1%	12.6µM*	5.4%	-24.1%[10 µM]	u
CCOc1ccc(Br)cc1S(=O)(=O)Nc1ccc(Cl)c(S(=O)(=O)N(CC)c2ccccc2)c1	-28.4%	-5.6%	u	-7.9%[10 µM]	13.2%
CNCCOc1ccccc1C(C)(C)C	3.8%	-6.3%	-6.2%	9.6%[10 µM]	u
SMILES	HTT aggregate	HPGD block	Lamin A splicing	HTT cytoprotect	ALDH1A1 inh
CCN(Cc1ccccc1)C(=O)Cn1c(=O)n(-c2ccc(Cl)cc2)c(=O)c2c(C)c(C(=O)N(C)C)sc21	x	x	4.0%[46 µM]	x	x
CC(C)N(CCC(=O)c1ccc2ccccc2c1)Cc1ccccc1	x	u	u	-53.5%	0.282µM*
CN1CCN(C(=O)c2ccc(C(C)(C)C)cc2)CC1	-0.8%	11.2µM*	-4.3%	0.3%	-7.7%
CCOC(=O)c1c[nH]c2cc(OCC(C)C)c(OCC(C)C)cc2c1=O	-11.5%	x	x	-48.7%	x
COCCNC(=O)/C(C#N)=C/c1ccc(N2CCOCC2)o1	u	u	-4.7%	x	31.6µM*
O=C(O)C1(C(=O)O)CCC1.[NH2-].[NH2-].[Pt+2]	-5.7%	x	x	-21.9%	x
COc1ccc(C(=O)N2CCc3cc(OC)c(OC)cc3C2COc2ccccc2OC)cc1 (configuration not stated)	x	x	-1.6%[46 µM]	x	x
CC(C)c1cccc2nc3c(c([Si](C)(C)C(C)(C)C)c12)Cn1c-3cccc1=O	x	u	x	7.0%	u
CC(C)[C@@H](CC(=O)N[C@@H]1CCCC[C@H]1C(=O)N[C@H](CC(=O)N[C@@H](CCC(=O)O)CC(=O)O)Cc1ccccc1)NC(=O)C[C@H](Cc1ccccc1)NC(=O)[C@@H]1CNCC[C@H]1N	x	-6.3%	x	-11.4%[1.9 µM]	15.8%
CCCCCCCn1c2c(c(=N)c3c1CCC3)CCCC2	x	x	u	x	-8.2%
CO[C@H]1COC(=O)[C@@H](C)COC(=O)[C@H](C)NC(=O)C/C=C\[C@H]1C	x	x	x	-15.3%[10 µM]	14.1%[13.5 µM]
CCN(CC)c1ccc2c(c1)oc(=O)c1c(Cl)cc(=O)oc12	12.6µM*	5.62µM*	u	-39.7%	2.24µM*
CC1CCN(c2c(NCc3ccc(C(=O)N4CCN(C5CCCCC5)CC4)cc3)c(=O)c2=O)CC1	-3.7%	u	3.5%	x	1.9%
CCOc1ccccc1NC(=O)COn1nnc2ccc(Cl)cc21	12.9%	u	19.4%	-120.8%	15.8µM*
C=C(CC)C(=O)c1ccc(OCC(=O)O)c(Cl)c1Cl	u	-26.6%	u	u	14.1µM*!
N#C/C(=C/c1ccc(F)cc1)C(N)=S	u	x	x	5.8%[10 µM]	25.1µM*
O=C(CC(c1ccccc1)c1ccco1)N1CCOCC1 (configuration not stated)	9.9%	17.8µM*	0.4%	8.8%[1.9 µM]	39.8µM*
CNC(=O)C1CC(=O)N(CCc2ccc(OC)c(OC)c2)C(=Nc2ccc(F)cc2)S1 (configuration not stated)	10.0%[9.22 µM]	x	x	26.3%[10 µM]	10.1%
Cc1cc(C)cc(N(CC(=O)NCCSCc2ccccc2)S(C)(=O)=O)c1	2.8%[9.22 µM]	x	x	-8.1%[10 µM]	-5.0%
COc1ccccc1N1CCN(CCCNC(=O)c2cnn(-c3ccccc3)c2C2CCN(C(=O)OC(C)(C)C)CC2)CC1	x	x	-12.8%[46 µM]	x	x
O=c1cc(-c2ccccc2)oc2cc(O[C@H]3O[C@H](CO)[C@@H](O)[C@H](O)[C@@H]3O)c(O)c(O)c12	x	x	x	-6.9%	x
CC(=O)N(c1ccccc1)C1SC(=O)N(c2ccccc2)C1=O (configuration not stated)	21.8%	-15.3%	14.0%	1.7%[10 µM]	0.631µM*
COc1ccc(N2C(=O)C3CCCN3C2c2ccccc2OC)cc1 (configuration not stated)	13.7%	-14.3%	1.3%	-5.1%	u
CCCCCCCCCCCCCC[N+](C)(C)C	15.8µM*	x	x	-107.1%	x
Cc1c(Cc2ccccc2)sc(N)c1C(N)=O	5.0%	28.2µM*	4.6%	-1.5%	15.8µM*
Cc1cc2c(N)cccc2nn1	15.6%	-23.4%	10.5%	-9.8%	3.98µM*
CCN(CC)c1ccc(NC(=O)COc2ccccc2C#N)cc1S(=O)(=O)Nc1ccc(OC)cc1	13.0%	-20.9%	-8.4%	-7.3%[10 µM]	22.4µM*
